# Biological target: ZNF384
# Assay: pooled miR-30 sensor sort-seq; sequence = guide strand
# Details: shRNA
# Also: reference of the scale not given here.
row,Sequence,sensor-assay potency score (higher = more potent)
1,AATGTCAGTGAGCACATCCGGC,-0.852
2,TTGGACTCTGTGTCCATACTGA,-0.198
3,TTATCTTTGTTGTGTTGCCGTC,0.0211
4,ATTTGTATGGTCTATCACCAGT,-0.958
5,TTGTGTTCTCGATCTGACCTGA,0.373
6,TTGAGCCTGAGCCTGAGCCTGG,-0.986
7,ATCTTGTTGATGAACATTGTGT,-0.823

# Biological target: ZNF428
# Assay: as above
# Details: shRNA
row,Sequence,sensor-assay potency score (higher = more potent)
1,TTCTAAGACAACACAGACCGGC,0.28
2,TCACCTTGTAGCCAGGATCATA,-1.68
3,TTCCTCTTCGGAGTCCGGCTCT,-0.361
4,TTCTTCCTCTTCGGAGTCCGGC,-1.03
5,TGAATCAGAGGAATGCTCGGGG,0.32
6,TCATCATCTTCTTCCAAGCTGG,-0.45
7,TCTGAGAGAGTGTATTCTGAAT,-1.43
8,TCATCTTCTTCCAAGCTGGCGT,-0.345
9,AGAGAGTGTATTCTGAATCAGA,-1.95
10,TCTAAGACAACACAGACCGGCA,-0.807
11,ATATTCAGGATCGTCAGTGGTC,-0.14
12,TAAGACAACACAGACCGGCAGT,0.279

# Biological target: ZNF471
# Assay: as above
# Details: shRNA
row,Sequence,sensor-assay potency score (higher = more potent)
1,TAAACATCTCATGACTTCCCAT,-0.174
2,TTCTCCAACATCATACTCCTGT,0.565
3,TTAAGGATAACTTTCTTCTGAA,-0.561
4,TTTCTTGTGTTTTATTACCATA,-1.3
5,TAACTTTCTTCTGAACGCCTTC,-0.31
6,TTTGCCAGTGTGACATCTCTGA,-0.159
7,TACTCTTTGATGCTGAGTGAGT,-0.705
8,TGTGACATCTCTGATGTCGAGC,-0.679
9,TTCTCTGATGTACAGTACGGGA,-1.32
10,TTGATGTTGAGTAAGATTGGAA,-0.353

# Biological target: ZNF480
# Assay: as above
# Details: shRNA
row,Sequence,sensor-assay potency score (higher = more potent)
1,TTCTCTAAGGTGTACTTTCTGT,-0.808
2,TTTCTGATGTCGTACAAGGAGC,-1.17
3,TTGAATTGTAACTAAAAACCTT,-0.157
4,TAACTTGTGTCTGAATGCCTTG,-0.708
5,TGAATTGTAACTAAAAACCTTG,-0.76
6,TTCATCTGGAAATAGCTCCAGT,0.626
7,TAATTGGTTTGTCTTCTGCATT,-1.51
8,TTAGTGATAACTTGTGTCTGAA,-0.0434
9,TTTCAACTTGATTACATCCATT,-1.17
10,TTGATGTTTAGTAAGGCTGGAA,-0.447
